The values that follow come from ChEMBL document CHEMBL1157539, “Thousands of chemical starting points for antimalarial lead identification” (Nature, 2010).

Holding throughout (assay type): functional
For experiment [1], the system named is Plasmodium falciparum. As to the kind of experiment: GSK_TCMDC: Inhibition of Plasmodium falciparum 3D7 in whole red blood cells, using parasite LDH activity as an index of growth. Test compounds present at 2uM.
Experiment [2] has as its system Plasmodium falciparum. As to the kind of experiment: GSK_TCMDC: Inhibition of Plasmodium falciparum Dd2 in whole red blood cells, using parasite LDH activity as an index of growth. Test compounds present at 2uM.
For another experiment, the system named is HepG2. Description: GSK_TCMDC: Percent inhibition of human HepG2 cell line. Test compounds present at 10uM.

What is called Inhibition is the share of the control response that was lost under treatment. Low readings indicate little suppression, high ones strong suppression.

On to `O=C(NCc1ccc(F)cc1)c1ccc(N2CCN(c3ccncc3)CC2)cn1.O=C(O)C(F)(F)F`, for which the Inhibition in the experiment with Plasmodium falciparum [1] amounted to 98%; in the experiment with Plasmodium falciparum [2], 81%; in the experiment on HepG2, 7%.
For `CNC(=O)c1ccccc1Nc1cc(Nc2cc(OC)ccn2)ncc1Cl.O=CO` the same measures were 100%, 100% and 69%.
For `Cl.Oc1ccc2[nH]c(-c3cccs3)nc2c1CN1CCC(N2CCCC2)CC1` the same measures were 100%, 13% and 6%.
For `N#Cc1cccc(CNC(=O)c2cccc(Nc3ccnc4ccc(F)cc34)c2)c1.O=C(O)C(F)(F)F` the same measures were 87%, 26% and 0%.
For `C[C@H](Nc1c(Nc2ccc3[nH]ccc3c2)c(=O)c1=O)C1CCCCC1`, the results for the Inhibition in the experiment on Plasmodium falciparum [1], in the experiment with Plasmodium falciparum [2] and in the experiment on HepG2 were 96%, 11% and 7%, respectively.
For `O.O=C1C([N+](=O)[O-])=C(O)c2c(F)cccc21` the same measures were 95%, 13% and 9%.
For `COc1ccc(Cl)cc1-c1nc(C(=O)NCCN2CCCCC2)c(C)s1.O=C(O)C(F)(F)F` the same measures were 97%, 10% and 16%.
For `Cc1cc(N2CCCC2)nc(Nc2ccc(NC(=O)C(C)(C)C)cc2)n1` the same measures were 95%, 15% and 24%.
`CC(C)CCN(Cc1cncn1Cc1cccc(C(F)(F)F)c1)C(=O)c1ccccc1C#N`: the values for the Inhibition in the experiment with Plasmodium falciparum [1], in the experiment with Plasmodium falciparum [2] and in the experiment with HepG2 were 99%, 96% and 0%, respectively.
For `COc1cc(F)c2ncc(Cl)c([C@@H](O)CN3CCC(NCc4ccc5c(n4)NC(=O)CO5)CC3)c2c1.Cl` the same measures were 100%, 100% and 12%.
For `Cc1ccccc1C1CCN(C2CCC(NC(=O)/C=C/c3ccc(C(F)(F)F)cc3)CC2)CC1` (stereo not drawn) the same measures were 95%, 19% and 64%.
As for `CCOCCCn1c(=N)c(C(=O)NCc2ccc(F)cc2)cc2c(=O)n3cccc(C)c3nc21`, the Inhibition in the experiment on Plasmodium falciparum [1] was 100%; in the experiment on Plasmodium falciparum [2], 40%; with HepG2, 21%.
Consider `NC(=O)c1ccccc1OCC(=O)Nc1cccc(-c2ccc(-c3nc4ccccc4[nH]3)cc2)c1`, for which the results for the Inhibition in the experiment on Plasmodium falciparum [1], in the experiment on Plasmodium falciparum [2] and with HepG2 were 95%, 46% and 66%, respectively.
For `CC(C)(C)Nc1cc(C(=O)N[C@@H](Cc2ccccc2)[C@H](O)CNC2CCOCC2)cc(N2CCCCS2(=O)=O)c1` the same measures were 99%, 98% and 0%.
For `Clc1ccccc1OCc1ccccn1` the same measures were 85%, 2% and 2%.
For `COc1ccc2cc(-c3nc(-c4c(Cl)cccc4Cl)[nH]c3-c3ccnc(NCCCN4CCN(C)CC4)c3)ccc2c1.O=C(O)C(F)(F)F` the same measures were 98%, 80% and 10%.
In the case of `Br.C/C=C/C=C/C1=NCCc2cc(OCCC)ccc21`, the Inhibition with Plasmodium falciparum [1] is reported as 87%; with Plasmodium falciparum [2], 40%; in the experiment on HepG2, 0%.
For `CN(C)CCOc1cc(O)c2c(c1)OC(C)(C)C=C2c1cccs1` the same measures were 99%, 10% and 29%.
For `COc1ccc2cc(C(=O)Nc3ccc4c(c3)CCN(C3CCC3)CC4)ccc2c1.O=C(O)C(F)(F)F` the same measures were 100%, 9% and 34%.
In the case of `COc1cc(Cc2cnc(N)nc2N)cc(OCCn2ccccc2=O)c1OC`, the Inhibition is 97% in the experiment with Plasmodium falciparum [1], 0% with Plasmodium falciparum [2] and 4% in the experiment on HepG2.
For `CCOC(=O)c1ccc(NC(=O)Nc2ccc(-c3ccc(-c4nc5cccc(C)c5[nH]4)s3)cc2)cc1` the same measures were 100%, 100% and 60%.
For `COc1ccccc1CCNc1nccc(N[C@@H](Cc2ccccc2)C(=O)NCc2cccs2)n1.O=C(O)C(F)(F)F` the same measures were 90%, 79% and 34%.
`CC(C)(C)c1ccc(CNC(=O)/C=C/c2ccc(CNC3CCNCC3)cc2)cc1`: the Inhibition in the experiment with Plasmodium falciparum [1] worked out at 96%; with Plasmodium falciparum [2], 21%; in the experiment with HepG2 it was 6%.
Consider `Cc1c(CN2CCC(N3CCC(C(=O)NC4CC4)CC3)CC2)[nH]c2c(Cl)cccc12`, for which the Inhibition was 92% in the experiment with Plasmodium falciparum [1], 3% in the experiment with Plasmodium falciparum [2] and 22% in the experiment with HepG2.
For `Cl.N=C(N)c1cc(Br)cc(NC(=O)Nc2cc(Br)cc(C(=N)N)c2)c1`, the Inhibition is 93% in the experiment with Plasmodium falciparum [1], 76% in the experiment on Plasmodium falciparum [2] and 0% with HepG2.
For `CC(C)c1ccc(NC(=O)NC2CCN(CCCCCNC(=O)/C=C/c3ccc(Cl)c(Cl)c3)CC2)cc1` the same measures were 100%, 19% and 0%.
For `O=C(Cn1cnc2c(nnn2Cc2ccccc2F)c1=O)Nc1ccc2c(c1)OCCO2` the same measures were 86%, 1% and 0%.
For `CCCC(C)Nc1nc(C)cc(N[C@@H](Cc2ccccc2)C(=O)NCCOc2ccccc2)n1.O=C(O)C(F)(F)F` (stereo partly drawn) the same measures were 100%, 68% and 10%.
For the compound `O=C(Nc1ccc(Cl)cc1C(=O)Nc1cccc(F)c1)c1ccc([N+](=O)[O-])cc1`, the Inhibition came out at 89% in the experiment with Plasmodium falciparum [1], 54% in the experiment on Plasmodium falciparum [2] and 10% in the experiment with HepG2.
`CN(C)CCN(C)Cc1ccc(-c2cccc(NC(=O)c3ccc(Cl)cc3)c2)cc1.O=C(O)C(F)(F)F`: the Inhibition in the experiment with Plasmodium falciparum [1] came out at 97%; with Plasmodium falciparum [2], 71%; with HepG2, 69%.
For `Cc1csc2nc(-c3ccccn3)nc(Nc3ccc4ncsc4c3)c12.Cl` the same measures were 85%, 91% and 0%.
